Pf growth 48h: P. falciparum growth inhibition at 48 hours (one generation); P. falciparum luciferase growth in erythrocytes, 48 h; Potency, µM (titrated, usually from 28.7 µM), inactives show at the highest dose activity change, negative = inhibition, hits mostly inhibitors; actives 5.9% (n = 310,000); further: potency means the concentration at half of the fitted maximal effect; on the % scale 0 is the no-effect control and ±100 the full control effect
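Compounds are pin-transferred into medium, infected erythrocytes (2% hematocrit, 0.1% parasitemia final) are added, and plates sit one parasite generation at 37 C in 5% CO2. Detection reagent is then added and luminescence measured.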
Shiga toxin inh: Shiga toxin inhibition | Vero cells, Shiga toxin protein synthesis inhibition reporter | inhibition, % at 38.7 µM | actives 9.2% (n = 290,000); in the data active means inhibition mostly above about 28%, no sharp cut-off; inactive means mostly below about 43%; further: 0% is about no effect
Pf growth 96h: inhibits malaria parasite growth, 96 h; Potency, µM (highest dose often 28.7 µM), for the others: at the highest dose activity change, negative = inhibition, hits mostly inhibitors; AID 504834; P. falciparum luciferase reporter growth, 96 h; actives 6.9% (n = 320,000); further: potency means the concentration at half of the fitted maximal effect; on the % scale 0 is the no-effect control and ±100 the full control effect
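Two parasite generations (96 h, 37 C, 5% CO2) of compound exposure in infected erythrocytes (0.05% parasitemia, 2% hematocrit). Luciferase-reporter P. falciparum; decreased luminescence indicates inhibited growth, aimed at apicoplast-acting delayed death.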
MARV entry inh: Marburg virus entry inhibition; Marburg virus pseudotyped entry inhibition, cell reporter; Potency, µM (doses to about 37.8 µM), inactives show at the highest dose activity change, negative = inhibition, most hits filed as inhibitors; actives 1.8% (n = 300,000); AID 540276; calls by dose curve; tested in HEK293 cells; further: potency means the concentration at half of the fitted maximal effect; on the % scale 0 is the no-effect control and ±100 the full control effect
Lassa entry inh: inhibitors of Lassa virus binding or cell entry. Lassa virus pseudotype entry inhibition, cell reporter. actives 1.2% (n = 300,000). AID 540256. Potency, µM (titrated, usually from 37.9 µM), for the others: at the top dose activity change, negative = inhibition, hits mostly inhibitors; calls by dose curve; tested in HEK293 cells; further: potency means the concentration at half of the fitted maximal effect; on the % scale 0 is the no-effect control and ±100 the full control effect; nearly all actives have a fitted effect of over 50% in size
CHX counter: affects cycloheximide protein synthesis inhibition readout, counter-screen; cell reporter, cycloheximide protein synthesis inhibition counterscreen; max response, %; actives 12% (n = 300,000); in the data active means max response mostly above about 13%, no sharp cut-off; inactive means mostly below about 14%; further: read at 38.3 µM for the half of the compounds with a filed dose; 0% is about no effect
* = called active by the depositor; ? = inconclusive; . = not tested or not shown; ! = a repeat was not active; [ ] = another dose, or the depositor's remark. Rows were chosen to be rich in hits. Some 19% of all compounds tested hit in one or more screens of this group. Unless noted, the call rests on the fitted dose curve; in most records, active means well fitted inhibition curve with a large enough effect; inconclusive means small, poorly fitted or top-dose-only effect, or another doubt; inactive means no such curve, though single readings can be large or run the other way.

SMILES	Pf growth 48h	Shiga toxin inh	Pf growth 96h	MARV entry inh	Lassa entry inh	CHX counter
CCN(CC(=O)Nc1ccc2c(c1)OCCO2)C(=O)CCc1ccc(OC)cc1	-9%	.	20%	-11%	-21%	.
N#C/C(=C\c1ccc(C#N)cc1)C(=O)N1CCCC1	23%	-17	-5%	.	.	-1
N/C(Cc1cccs1)=N\OC(=O)COc1ccccc1Cl	106%	119*	.	?	19%	60*
CCOC(=O)C1CCCN(C(=O)CSc2ccccc2)C1 (stereo unspecified)	14%	64*	51%	26%	9%	43*
O=C(NCc1ccco1)c1cccnc1Cl	12%	-1	13%	3%	-1%	0
Cc1cc(=O)oc2cc(NC(=O)C(C)Oc3ccc(F)cc3)ccc12 (stereo unspecified)	-7%	.	-13%	-3%	8%[46.1 µM]	.
CCO[C@H]1OC(C(=O)N2CCOCC2)=C[C@@H](C2CC2)[C@@H]1CCCO	10%	-18	47%	.	.	-3
O=C(CSc1nnc(NC(=O)C2CC(=O)N(c3ccc(F)cc3)C2)s1)NC1CCCC1 (stereo unspecified)	-4%	23	?	5%	0%	-2
O=C(Cn1cnc2c(cnn2-c2ccccc2)c1=O)NC1CCCC1	30%	9	25%	.	.	8
C/C(=N\NC(=O)C1(C)CC1(Br)Br)c1cccc(NC(=O)C2CCC2)c1 (stereo unspecified)	?	7	?	18%	1%	-1
CC(=O)c1ccc(OCC(O)CN2CCN(Cc3ccc4c(c3)OCO4)CC2)cc1 (stereo unspecified)	-3%	-5	4.1µM*!	0%	.	-4
CCCCSCc1nc2ccccn2c1Br	?	56*	?	5%[46.1 µM]	-4%[46.1 µM]	31*
COc1ccc(CC(NC(C)=O)C(=O)NC2CCN(S(=O)(=O)c3cccc4ccccc34)CC2)cc1OC (stereo unspecified)	.	-1	13µM*	0%	?	-2
Cc1c(C(=O)N2CCC2)oc2ccc(Cl)cc12	.	.	.	5%	10%	.
CC(C)(C)NC(=O)CCSc1nnc(-c2ccco2)o1	51%	37	4%	0%[46.1 µM]	21%[46.1 µM]	27*
CCCCn1c(-c2ccc(S(=O)(=O)N3CCOCC3)cc2)csc1=Nc1ccccc1	.	.	.	.	-9%[46.1 µM]	.
COc1ccc([C@H]2C[C@@H](O)[C@H](n3cc(-c4ccc(F)cc4)nn3)CN2Cc2cccs2)cc1	.	.	.	8.9µM*	.	.
Cc1cc(C)n(-c2ccc(C(=O)Nc3ccc4c(c3)OCO4)cc2)n1	.	26	-16%	7%	?	15
N=c1n(Cc2ccccc2)c2ccccc2n1Cc1ccccc1	10µM*	-5	?	?	?	-4
COc1ccc(C(=O)OCC(=O)Nc2cc(C)on2)cc1S(=O)(=O)N1CCOCC1	-4%	-20	2%	16%[46.1 µM]	-13%	0
C=CCNC(=O)N1CCCC(C(=O)c2cccc(OC(C)C)c2)C1 (stereo unspecified)	49%	118*	?	?	?	26*
O=C(c1ccccn1)N1CCCC(N2CCN(c3cccc(C(F)(F)F)c3)CC2)C1 (stereo unspecified)	?	41*	-14%	-8%[46.1 µM]	-23%[46.1 µM]	20*
Cc1ccccc1NC(=O)c1ccc(NC(=O)C2CCCO2)cc1 (stereo unspecified)	27%	41	-13%	?	8%	-3
O=C(NCCSCc1c(F)cccc1Cl)Nc1ccccc1	?	75*	?	?	?	32*
CCOc1ccc(S(=O)(=O)Nc2cccc(C(=O)NCC(c3ccco3)N(C)C)c2)cc1 (stereo unspecified)	1%	.	?	6%	-12%	.
SMILES	Pf growth 48h	Shiga toxin inh	Pf growth 96h	MARV entry inh	Lassa entry inh	CHX counter
Cc1ccc(C(=O)NCc2nnnn2-c2ccc(C)c(C)c2)cc1	.	.	.	.	24%[46.1 µM]	.
COc1cccc(C(=O)NC2CCCC2)c1	14%	43	4.7µM*	9%	0%	7
O=C(CN1C(=O)NC2(CCCC2)C1=O)OCc1ccccc1F	-22%	.	-30%	15%	16%	.
CC(NS(=O)(=O)c1ccc(Cl)c(Cl)c1)C(=O)OCC(=O)Nc1ccc2c(c1)OCO2 (stereo unspecified)	9%	20	?	-35%	-24%	-2
COc1c(C)cc(C(=O)C2CCCN(C(=O)CCCn3cncn3)C2)cc1C (stereo unspecified)	11%	46	6%	.	.	-2
COCCN1Cc2cccc(C(=O)Nc3ccc(C)c(C)c3)c2C1=O	.	-4	31%	0%	-4%	2
COc1ccc(Oc2cc(C)nc(Cl)n2)nn1	-9%	-5	?	.	.	2
Cc1ccccc1Cn1nc(C)c(NC(=O)c2cc3nc(-c4ccco4)cc(C(F)(F)F)n3n2)c1C	13µM*	3	.	?	?	2
CC1(C)OC(=O)C(=Cc2ccc(-c3ccc(Cl)c(C(=O)O)c3)o2)C(=O)O1	15µM*	-15	?	8%[46.1 µM]	1%	8
O=C1CCN(CCc2ccccc2)CCN1[C@H](CSc1ccccc1)c1ccccc1	?	13	?	.	.	15*
CCCOc1c(Br)cc(/C=N/O)cc1OC	-3%	-22	-7%	10µM*	-15%	-4
CC(C)Cc1nc(S(=O)(=O)c2ccc(Cl)cc2)c(N2CCOCC2)o1	-14%	-4	2%	-15%	-10%	1
O=C(CN(Cc1ccccc1)S(=O)(=O)c1ccc2c(c1)OCCO2)Nc1ccc2c(c1)OCCO2	?	36*	-20%	-4%	4%	28*
OCCCCNCc1ccc(OCc2ccc(Cl)cc2Cl)cc1	13µM*	-19	15µM*	5.8µM*	?	-8
C#CCOCCOCCOCCNc1nc(N2CCN(C(=O)CCCCCCCCCCNC(=O)[C@H]([C@@H](C)CC)n3cc(CCCCN=C(N)N)nn3)CC2)nc(N2CCN(C(=O)CCCCCCCCCCNC(=O)[C@H](CCCCN)n3cc(C[C@@H](C)CC)nn3)CC2)n1	9.3µM*	.	5.2µM*	.	.	.
CC(NC(=O)NC(=O)c1ccc(Cl)cc1Cl)C1CC1 (stereo unspecified)	29%	167*	38%	?	21%	39*
O=C(NC1CCSc2ccccc21)c1ccccc1F (stereo unspecified)	23%	54*	29%	-15%[46.1 µM]	-13%[46.1 µM]	31*
O=C1CSC(c2cccc([N+](=O)[O-])c2)N1c1ccc(O)cc1 (stereo unspecified)	13%	-11	199%	1%	-1%	-3
O=C(CN1C(=O)CSc2ncccc21)NCCN1CCOCC1	.	-3	?	.	.	-3
CCn1c([N+](=O)[O-])nc2c1c(=O)[nH]c(=O)n2C	-3%	18	?	?	18µM*	11
COc1ccc(C(=O)Nc2ccc3nc4n(c(=O)c3c2)CCCCC4)cc1OC	.	.	.	28%[46.1 µM]	1%[46.1 µM]	.
COC(=O)c1cc(NC(=O)c2c(Cl)cnn2C)cc(C(=O)OC)c1	25%	10	59%	-12%	19%	-4
COC(=O)C1=C(C)NC2=C(C(=O)CCC2)C1c1cn(Cc2ccc(Br)cc2)nc1-c1ccccc1 (stereo unspecified)	8.3µM*	-4	13µM*	?	-28%	-4
COc1ccc(Cl)cc1C(=O)NC1=NCCS1	36%	23	0%	?	7%	16*
CCCCn1c(SCC(=O)NC(C)(C)C)nnc1-c1ccco1	-8%	-19	-9%[5.75 µM]	2%	-11%	6

High-throughput results (PubChem BioAssay)
